Publication PMC12820563, “FoxP3 forms a head-to-head dimer in vivo and stabilizes its multimerization on adjacent microsatellites”
The full ranking holds about 16,000 sequences; the median of “rpm ratio (pull-down/input)” is about 0.5, and the highest 2% start at about 5.5. The list comes from a sample in which the highest values are over-represented; it also holds similar and randomly drawn sequences.

These sequences were tested against T1, MBP-FoxP3dN (Mus musculus, UniProt Q99JB6 188-423) (assay: PD-seq (MBP pull-down with sequencing); 20 mM Tris-HCl pH 7.5, 100 mM NaCl, 1.5 mM MgCl2, 0.4 uM protein, 0.1 uM dsDNA library, 30 min, room temperature, amylose pull-down; high values mean tight binding). Details: protein: recombinant; tags: His6-MBP; chain copies: 2; dsDNA, one strand shown.
T1 sequence: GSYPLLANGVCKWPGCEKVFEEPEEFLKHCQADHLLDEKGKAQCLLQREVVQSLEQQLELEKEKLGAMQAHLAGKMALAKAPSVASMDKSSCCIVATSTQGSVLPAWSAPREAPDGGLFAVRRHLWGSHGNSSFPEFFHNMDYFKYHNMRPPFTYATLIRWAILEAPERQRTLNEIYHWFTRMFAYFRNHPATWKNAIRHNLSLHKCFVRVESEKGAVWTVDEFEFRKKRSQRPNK
How it was run: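 Binding is given as reads-per-million enrichment, pull-down over input, with replicates pooled. The bait was an N-terminus-lacking mouse FoxP3 or FoxP1 fragment with a His6-MBP tag, expressed in E. coli and used at 0.4 µM with 0.1 µM Klenow-filled degenerate double-stranded DNA library for 30 min at room temperature in Tris pH 7.5 buffer with NaCl and MgCl2. Amylose resin pull-down with three washes was followed by proteinase K release, PCR barcoding and Illumina sequencing.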

Sequence | binding signal
GATGATTGTTCTCCCAGCTGATGAATTTGCATGTTCGAGTAAACAAATTTTCCTAATCTTTCTGTTCAAGCGCCATCTAC | 3.83 RPM ratio (pull-down/input)
GATGATTGTTCTCCCAGCTGATGAATTACGCATTTCGAGTAAACAAATTTTCCTAATCTTTCTGTTCAAGCGCCATCTAC | 6.65 RPM ratio (pull-down/input)
GATGATTGTTCTCCCAGCTGATGAATTATTCGCATCGAGTAAACAAATTTTCCTAATCTTTCTGTTCAAGCGCCATCTAC | 1.12 RPM ratio (pull-down/input)
GATGATTGTTCTCCCAGCTGATGAATTCATGCATTCGAGTAAACAAATTTTCCTAATCTTTCTGTTCAAGCGCCATCTAC | 5.77 RPM ratio (pull-down/input)
GATGATTGTTCTCCCAGCTGATGAATTGCGTATTTCGAGTAAACAAATTTTCCTAATCTTTCTGTTCAAGCGCCATCTAC | 3.53 RPM ratio (pull-down/input)
GATGATTGTTCTCCCAGCTGATGAATTCTTTTTGTCGAGTAAACAAATTTTCCTAATCTTTCTGTTCAAGCGCCATCTAC | 0.437 RPM ratio (pull-down/input)
GATGATTGTTCTCCCAGCTGATGAATTAATGAGATCGAGTAAACAAATTTTCCTAATCTTTCTGTTCAAGCGCCATCTAC | 0.246 RPM ratio (pull-down/input)
GATGATTGTTCTCCCAGCTGATGAATTTACTTCTTCGAGTAAACAAATTTTCCTAATCTTTCTGTTCAAGCGCCATCTAC | 0.632 RPM ratio (pull-down/input)
GATGATTGTTCTCCCAGCTGATGAATTGTTGTTGTCGAGTAAACAAATTTTCCTAATCTTTCTGTTCAAGCGCCATCTAC | 7.65 RPM ratio (pull-down/input)
GATGATTGTTCTCCCAGCTGATGAATTGTCTGTGTCGAGTAAACAAATTTTCCTAATCTTTCTGTTCAAGCGCCATCTAC | 0.563 RPM ratio (pull-down/input)
GATGATTGTTCTCCCAGCTGATGAATTGCTGTTTTCGAGTAAACAAATTTTCCTAATCTTTCTGTTCAAGCGCCATCTAC | 2.65 RPM ratio (pull-down/input)
GATGATTGTTCTCCCAGCTGATGAATTAGCTGATTCGAGTAAACAAATTTTCCTAATCTTTCTGTTCAAGCGCCATCTAC | 1.17 RPM ratio (pull-down/input)
GATGATTGTTCTCCCAGCTGATGAATTGTTTTGGTCGAGTAAACAAATTTTCCTAATCTTTCTGTTCAAGCGCCATCTAC | 3.65 RPM ratio (pull-down/input)
GATGATTGTTCTCCCAGCTGATGAATTGAGACTTTCGAGTAAACAAATTTTCCTAATCTTTCTGTTCAAGCGCCATCTAC | 1.22 RPM ratio (pull-down/input)
GATGATTGTTCTCCCAGCTGATGAATTTCAACGCTCGAGTAAACAAATTTTCCTAATCTTTCTGTTCAAGCGCCATCTAC | 0.363 RPM ratio (pull-down/input)
GATGATTGTTCTCCCAGCTGATGAATTCTTTTTTTCGAGTAAACAAATTTTCCTAATCTTTCTGTTCAAGCGCCATCTAC | 0.311 RPM ratio (pull-down/input)
GATGATTGTTCTCCCAGCTGATGAATTTGTCGGTTCGAGTAAACAAATTTTCCTAATCTTTCTGTTCAAGCGCCATCTAC | 3.1 RPM ratio (pull-down/input)

Sequence | binding signal
GATGATTGTTCTCCCAGCTGATGAATTATTTTGGTCGAGTAAACAAATTTTCCTAATCTTTCTGTTCAAGCGCCATCTAC | 0.995 RPM ratio (pull-down/input)
GATGATTGTTCTCCCAGCTGATGAATTATGATTATCGAGTAAACAAATTTTCCTAATCTTTCTGTTCAAGCGCCATCTAC | 3.53 RPM ratio (pull-down/input)
GATGATTGTTCTCCCAGCTGATGAATTTGTTATGTCGAGTAAACAAATTTTCCTAATCTTTCTGTTCAAGCGCCATCTAC | 6.84 RPM ratio (pull-down/input)
GATGATTGTTCTCCCAGCTGATGAATTTGTACCTTCGAGTAAACAAATTTTCCTAATCTTTCTGTTCAAGCGCCATCTAC | 2.49 RPM ratio (pull-down/input)
GATGATTGTTCTCCCAGCTGATGAATTGGTGGCTTCGAGTAAACAAATTTTCCTAATCTTTCTGTTCAAGCGCCATCTAC | 0.748 RPM ratio (pull-down/input)
GATGATTGTTCTCCCAGCTGATGAATTAACAGCCTCGAGTAAACAAATTTTCCTAATCTTTCTGTTCAAGCGCCATCTAC | 0.491 RPM ratio (pull-down/input)
GATGATTGTTCTCCCAGCTGATGAATTCTGTGCATCGAGTAAACAAATTTTCCTAATCTTTCTGTTCAAGCGCCATCTAC | 1.52 RPM ratio (pull-down/input)
GATGATTGTTCTCCCAGCTGATGAATTACGTACATCGAGTAAACAAATTTTCCTAATCTTTCTGTTCAAGCGCCATCTAC | 0.647 RPM ratio (pull-down/input)
GATGATTGTTCTCCCAGCTGATGAATTTTATTTATCGAGTAAACAAATTTTCCTAATCTTTCTGTTCAAGCGCCATCTAC | 6.95 RPM ratio (pull-down/input)
GATGATTGTTCTCCCAGCTGATGAATTGACCGAATCGAGTAAACAAATTTTCCTAATCTTTCTGTTCAAGCGCCATCTAC | 0.227 RPM ratio (pull-down/input)
GATGATTGTTCTCCCAGCTGATGAATTTTTGACATCGAGTAAACAAATTTTCCTAATCTTTCTGTTCAAGCGCCATCTAC | 0.524 RPM ratio (pull-down/input)
GATGATTGTTCTCCCAGCTGATGAATTTTATGTCTCGAGTAAACAAATTTTCCTAATCTTTCTGTTCAAGCGCCATCTAC | 1.12 RPM ratio (pull-down/input)
GATGATTGTTCTCCCAGCTGATGAATTACTTTCTTCGAGTAAACAAATTTTCCTAATCTTTCTGTTCAAGCGCCATCTAC | 0.388 RPM ratio (pull-down/input)
GATGATTGTTCTCCCAGCTGATGAATTCGAGCATTCGAGTAAACAAATTTTCCTAATCTTTCTGTTCAAGCGCCATCTAC | 4.97 RPM ratio (pull-down/input)
GATGATTGTTCTCCCAGCTGATGAATTGCTGAATTCGAGTAAACAAATTTTCCTAATCTTTCTGTTCAAGCGCCATCTAC | 0.916 RPM ratio (pull-down/input)
GATGATTGTTCTCCCAGCTGATGAATTCTATTTGTCGAGTAAACAAATTTTCCTAATCTTTCTGTTCAAGCGCCATCTAC | 5.87 RPM ratio (pull-down/input)
